Measurements taken from PubChem BioAssay (NCATS).
Records with an inconclusive call do not appear. The source made the active and inactive calls. Calls come from the whole dose curve; as a rule, active = well fitted inhibition curve with a large enough effect; inconclusive = small, poorly fitted or top-dose-only effect; inactive = flat fitted curve, though single readings scatter.

target: Luciferin 4-monooxygenase (Photinus pyralis) (UniProt P08659); experiment: Biochemical firefly luciferase enzyme assay for NPC (AID 624030);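 note: purified P. pyralis luciferase at 10 nM with luciferin and ATP substrate; nearly all actives have a fitted effect of over 70% in size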; details: purified P. pyralis luciferase, luminescence, 5 min; series mostly up to 58.6 µM
Method in brief: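 Direct inhibition of firefly luciferase enzyme (10 nM final, 50 mM Tris Acetate) assessed by luminescence within 5 minutes. Percent activity scaled between DMSO and PTC124 positive control, with concentration-effect curves classified by fit quality and response.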

Chain of Luciferin 4-monooxygenase (Photinus pyralis) (P08659 whole entry, looked up): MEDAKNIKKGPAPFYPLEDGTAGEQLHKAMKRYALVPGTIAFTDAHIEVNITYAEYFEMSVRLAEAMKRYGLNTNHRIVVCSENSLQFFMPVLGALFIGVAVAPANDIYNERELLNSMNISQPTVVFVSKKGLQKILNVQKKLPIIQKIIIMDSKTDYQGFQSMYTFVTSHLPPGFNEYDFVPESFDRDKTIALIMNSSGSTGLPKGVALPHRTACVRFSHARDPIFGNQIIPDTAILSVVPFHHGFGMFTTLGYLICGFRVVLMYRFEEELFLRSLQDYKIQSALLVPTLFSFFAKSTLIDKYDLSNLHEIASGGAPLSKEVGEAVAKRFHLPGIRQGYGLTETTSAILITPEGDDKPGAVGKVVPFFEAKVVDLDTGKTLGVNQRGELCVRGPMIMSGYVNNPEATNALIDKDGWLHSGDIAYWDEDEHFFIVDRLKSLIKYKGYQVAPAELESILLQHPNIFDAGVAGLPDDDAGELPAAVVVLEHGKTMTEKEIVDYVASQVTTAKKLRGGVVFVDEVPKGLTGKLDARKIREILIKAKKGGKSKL

Potency, inactive:
CCC[C@]1(CCc2ccccc2)CC(O)=C([C@H](CC)c2cccc(NS(=O)(=O)c3ccc(C(F)(F)F)cn3)c2)C(=O)O1
O=C1C=C(CO)OCC1=O
CC1(C)C(C(=O)O)N2C(=O)CC2S1(=O)=O (stereo unspecified)
[2H]c1c([2H])c([2H])c2c([nH]c(=S)n2C2CCN(CCCC(=O)c3ccc(F)cc3)CC2)c1[2H]
CC1(C)S[C@@H]2[C@H](NC(=O)[C@H](N)c3ccccc3)C(=O)N2[C@@H]1C(=O)OCOC(=O)[C@@H]1N2C(=O)C[C@@H]2S(O)(O)C1(C)C
O=C1O[C@H]2[C@@H](OC(O)[C@@H]2O)[C@H]1O (stereo partly specified)
C[N+](C)(CCOc1ccccc1)Cc1cccs1 (tested in a mixture with another compound)
COc1cc2c(c(OC)c1OC)-c1c(cc3c(c1OC)OCO3)CC(C)C(C)(O)C2 (stereo unspecified)
CC/C(O)=N/S(=O)(=O)c1ccc(-c2c(-c3ccccc3)noc2C)cc1
CCOC(=O)CCC(=O)OC1C(OC2C(C)C(OC3CC(C)(OC)C(O)C(C)O3)C(C)C(=O)OC(CC)C(C)(O)C(O)C(C)C(=O)C(C)CC2(C)O)OC(C)CC1N(C)C (stereo unspecified)
Cc1ccccc1C(=O)N1CC/C(=N/OS(=O)(=O)O)c2ccc(Cl)cc21
Cc1nc2n(c(=O)c1CCN1CCC(c3noc4cc(F)ccc34)CC1)CCC[C@@H]2O
CC(C)(S)C(=O)N[C@H](CS)C(=O)O
O=S(=O)(O)OCC1OC(COS(=O)(=O)O)(C2(OS(=O)(=O)O)OC(CO)C(OS(=O)(=O)O)C(OS(=O)(=O)O)C2OS(=O)(=O)O)C(OS(=O)(=O)O)C1OS(=O)(=O)O (stereo unspecified)
CC(=O)OCC(=O)C1(O)CCC2C3CCC4=CC(=O)CCC4(C)C3C(O)CC21C (stereo unspecified)
CC(C)C[C@@H](NC(=O)[C@@H](COC(C)(C)C)NC(=O)[C@H](Cc1ccc(O)cc1)NC(=O)[C@@H](CO)NC(=O)[C@@H](Cc1c[nH]c2ccccc12)NC(=O)[C@@H](Cc1cnc[nH]1)NC(=O)[C@@H]1CCC(=O)N1)C(=O)N[C@H](CCCN=C(N)N)C(=O)N1CCC[C@H]1C(=O)NNC(N)=O
Cc1c(C)c2c(c(C)c1OC(=O)CCC(=O)OCCO)CC[C@](C)(CCC[C@H](C)CCC[C@H](C)CCCC(C)C)O2
CC[C@H]1OC(=O)[C@H](C)[C@@H](O[C@H]2C[C@@](C)(OC)[C@@H](O)[C@H](C)O2)[C@H](C)[C@@H](O[C@@H]2O[C@H](C)C[C@H](N(C)C)[C@H]2O)[C@](C)(O)C[C@@H](C)[C@@H]2N[C@@H](COCCOC)O[C@H]([C@H]2C)[C@]1(C)O
CCC(C)C1OC2(C=CC1C)CC1CC(C/C=C(\C)C(OC3CC(OC)C(OC4CC(OC)C(NC(C)=O)C(C)O4)C(C)O3)C(C)/C=C/C=C3\COC4C(O)C(C)=CC(C(=O)O1)C34O)O2 (stereo unspecified) (tested in a mixture with another compound)
CC#CC[C@@H](C)[C@@H](O)/C=C/[C@H]1[C@H]2c3cccc(CCCC(=O)O)c3O[C@H]2C[C@@H]1O
CC1NC(=O)C(N)CNC(=O)C(C2CCN=C(N)N2)NC(=O)/C(=C/NC(N)=O)NC(=O)C(CNC(=O)CC(N)CCCN)NC1=O (stereo unspecified)
CN1C2CCC1CC(NC(=O)n1c(=O)[nH]c3ccccc31)C2 (stereo unspecified)
CCC(=O)Oc1ccc2c(c1)CCC1C2CC[C@]2(C)C(OC(=O)CC)CCC12 (stereo partly specified)
C[N+]1(C)CCC(OC(=O)CC(O)(c2ccccc2)C2CCCC2)C1 (stereo unspecified)
CC(NC(CCc1ccccc1)C(=O)O)C(=O)N1CCCC1C(=O)O (stereo unspecified)
CC1CC2C3CCC4=CC(=O)C=CC4(C)[C@@]3(F)C(O)CC2(C)[C@@]1(O)C(=O)CCl (stereo partly specified)
C/C=C1\NC(=O)[C@H]2CSSCC/C=C\[C@H](CC(=O)N[C@H](C(C)C)C(=O)N2)OC(=O)C(C(C)C)NC1=O (stereo partly specified)
CC(=O)OCC(=O)C1(O)CCC2C3CCC4=CC(=O)CCC4(C)C3(F)C(O)CC21C (stereo unspecified)
C/C(=C(/CCOC(=O)c1ccccc1)SS/C(CCOC(=O)c1ccccc1)=C(\C)N(C=O)Cc1cnc(C)nc1N)N(C=O)Cc1cnc(C)nc1N
O=C(O)/C=C(/CC(=O)O)C(=O)O
COc1cc(/C=C/C(=O)O[C@H]2CC[C@]34C[C@]35CC[C@]3(C)[C@@H]([C@H](C)CCC=C(C)C)CC[C@@]3(C)C5CCC4C2(C)C)ccc1O (stereo partly specified)
